Results reported in PubChem BioAssay.
The source made the active and inactive calls.

Assay: optical density shifts of acrAB sulA E. coli – strain DRC41, OD650, 48 h, E. coli filamentation inducer project, primary screen (AID 1152);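 further: E. coli MC1000 strain DRC41 lacking acrAB efflux pump and sulA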
Conditions: higher = more signal, called active from +8 up or from −8 down
For C=CCC1=C[C@H]2[C@H]([C@@H]3C=C[C@]2(CC=C)C(=O)[C@]32CO2)[C@@]2(CO2)C1=O, the z-score was 2.45 (inactive).
For Cc1ccc(S[C@]2(C(=O)O)CC(=O)N(Cc3ccccc3)[C@@H]2c2ccc(CO)cc2)cc1, the z-score was 2.89 (inactive).
In the case of CCCNC(=O)[C@@H]1c2ccccc2C(=O)N(Cc2cc(F)cc(C(F)(F)F)c2)[C@H]1c1ccc(CO)cc1, the z-score was 1.86 (inactive).
With O=C1c2ccccc2[C@](Cc2ccccc2I)(C(=O)O)[C@H](c2ccc(CO)cc2)N1C1CCCCC1 the z-score was 2.84 (inactive).
For [N-]=[N+]=NCc1ccccc1C[C@]1(C(N)=O)N=C(c2ccc(OCCCO)cc2)O[C@H]1c1ccccc1CN=[N+]=[N-], the z-score was 0.0277 (inactive).
With CO[C@H]1COC(=O)[C@H](C)NC(=O)CC=C[C@@H](C)[C@H](NS(=O)(=O)c2ccc(C)cc2)COC(=O)[C@@H](OCc2ccccc2)C=C[C@@H]1C the z-score was 0.117 (inactive).
For COC(=O)c1c(CC[C@@H](CO)NC(=O)N[C@H](Cn2cc(-c3cncn3C)nn2)C(C)C)oc(C(C)=O)c1C(=O)OC, the z-score was 2.49 (inactive).
In the case of C=C(COC)/C(=C/C[C@@H](OC(C)=O)c1cccc(OCCO)c1)c1cc(C(=O)OC)ccc1OC, the z-score was 1.37 (inactive).
In the case of CC(C)[Si]1(C(C)C)O[C@@H](c2ccccc2)c2cc(C3CC3)nc(-c3ccc(Oc4ccccc4)cc3)c21, the z-score was 2.17 (inactive).

Assay: probe aLefty1 binding on compound microarray – biochemical, small-molecule microarray, 635/667 nm fluorescence, primary screen (AID 1153);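 further: score merges spot fluorescence with signal-to-noise ratio from the scanned slide images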
Conditions: higher = more signal
In the case of C=CCOC(=O)[C@@H]1[C@H]2C(=O)O[C@H](c3ccccc3)[C@H](c3ccccc3)N2[C@H](c2ccc(OCCOC(=O)[C@H]3C[C@H]4C(=O)N5CCC[C@H]5C(=O)N4[C@H]3c3ccc(O)cc3)cc2)[C@@]12C(=O)Nc1ccccc12, the composite z-score was 0.244.
In the case of C[C@@H]1CC[C@H]2C(=O)N3[C@@H](CC[C@@H](C)[C@@H]3c3cccc(N4CCOCC4)c3)C(=O)N2[C@H]1c1cccc(N2CCOCC2)c1, the composite z-score was 0.191.
COc1ccc(-c2ccccc2[C@@H]2N[C@H](C(=O)O)CC[C@H]2C)cc1 showed a composite z-score of -0.147.
In the case of CN1CCC(CCCO)=CC1C1CC1 (stereo not given), the composite z-score was -0.0984.
C=CCC(OC(C)=O)[C@@H]1[C@@H](N(Cc2cc3ccccc3o2)C(=O)c2ccc(C)cc2)c2cc(OCCCO)ccc2N1C(=O)c1ccc2ccccc2n1 (stereo not given in full) gave a composite z-score of -0.007.
With C[C@H]1COC(=O)[C@H](Cc2ccccc2)NC(=O)[C@@H](C)COC(=O)[C@H](Cc2ccccc2)NC1=O the composite z-score was -0.239.
In the case of CCN1C(C)=C(C(=O)OC)[C@@H](c2ccccc2)N2C(=O)[C@@]3(C(=O)OC)O[C@@]12[C@@H]1C(=O)N(c2ccccc2)C(=O)[C@@H]13, the composite z-score was 0.0166.
Work on CCCC/C=C/[C@H]([C@@H](O)Cc1ccccc1)N(CC#Cc1ccccc1)Cc1ccccc1Br yielded a composite z-score of -0.0061.
Cc1ccc(S[C@]2(C(=O)NCCCN(C)C)CC(=O)N(C3CCCCC3)[C@@H]2c2ccc(CO)cc2I)cc1 showed a composite z-score of 0.0919.
Compound CO[C@@H]1COC(=O)[C@H](C)NC(=O)CC=C[C@@H](C)[C@H](NS(=O)(=O)c2ccc(C)cc2)COC(=O)CC=C[C@@H]1C has a composite z-score of -0.15.
Compound C=CCNC(=O)[C@H]1[C@@H]2C(=O)O[C@@H](c3ccccc3)[C@@H](c3ccccc3)N2[C@@H](c2ccccc2OCCO)[C@]12C(=O)N(C(=O)OCCOC)c1ccc(C#CCC(C(=O)OC)C(=O)OC)cc12 has a composite z-score of 0.042.
With CC(=O)NCCCC[C@@H]1NC(=O)[C@@H]2C[C@H](C(=O)NCCCCCCN(C)C)[C@H](c3ccc(O)cc3)N2C1=O the composite z-score was -0.0619.
Compound O=C(NCC(O)CO)[C@]1(Cc2ccccc2)N=C(c2ccc(OCCCO)cc2)O[C@@H]1c1ccccc1 (stereo not given in full) has a composite z-score of 1.39.
In the case of C[C@H]1NC(=O)[C@@H](C)NC(=O)[C@@]23C(=O)N[C@@H](Cc4ccccc4)C2[C@H](C)[C@@]2(C)O[C@H]2C3/C=C/C/C=C\CNC1=O (stereo not given in full), the composite z-score was -0.245.
With CC(C)N1CC=CC23O[C@@H]4/C=C\CCCOC(=O)C4[C@H]2C(=O)N(CCO)[C@@H]3C1=O (stereo not given in full) the composite z-score was -0.0518.
C=CC[C@]1(C(=O)O)N=C(c2ccc(OCCCO)cc2)O[C@H]1c1ccccc1 showed a composite z-score of -0.0984.
Work on CC(C)CNC(=O)[C@@]1(C)c2ccccc2C(=O)N(Cc2ccc(OC(F)(F)F)cc2)[C@H]1c1ccc(CO)cc1 yielded a composite z-score of 0.152.
CO[C@H]1COC(=O)[C@H](Cc2ccccc2)NC(=O)CC=C[C@@H](C)[C@H](OC)COC(=O)CC=C[C@@H]1C gave a composite z-score of -0.0241.
C=C(COC)/C(=C/C[C@@H](OC(=O)c1ccncc1)c1ccc(OCCO)cc1)c1cc(C(=O)OC)ccc1OC showed a composite z-score of 0.0686.
For CSCC[C@@H]1NC(=O)CC=C[C@@H](C)COC(=O)[C@H](CCSC)NC(=O)CC=C[C@@H](C)COC1=O, the composite z-score was -0.0559.
Work on O=C1OCC=C[C@H]2OC34C=CCN(Cc5ccccc5)C(=O)[C@H]3N(CCCCCO)C(=O)[C@@H]4[C@@H]12 (stereo not given in full) yielded a composite z-score of -0.44.
Cc1ccc(S[C@]2(C(=O)NCCN3CCOCC3)CC(=O)N(C3Cc4ccccc4C3)[C@@H]2c2ccc(CO)cc2I)cc1 gave a composite z-score of 0.392.
In the case of COC(=O)C[C@H]1O[C@]2(C(=O)N(C)c3ccccc32)[C@@H](C)[C@@H]1[Si](C)(C)c1ccc(OC)cc1, the composite z-score was -0.139.
In the case of CC/C=C/C(=O)N(C[C@@H]1CCCO1)[C@@H]1CC(C(=O)NCCO)=C[C@H](Oc2c(I)cc(CO)cc2OC)[C@H]1O, the composite z-score was 0.135.
C=C[C@H](OC)[C@@H](OC(=O)Nc1ccc(SC)cc1)c1ccc(OC)c(O)c1 showed a composite z-score of 0.0004.
In the case of CN1C2C=C(c3ccc(CO)cc3)C(C3C(=O)N(C(N)=O)C(=O)C32)C1c1cccs1 (stereo not given), the composite z-score was -0.0893.
For C=CCN(C(=O)C1N(c2ccc(CCO)cc2)C(=O)C2C(C(=O)O)C3C=CC21O3)C(C)(C)C (stereo not given), the composite z-score was 0.0445.
With C=CCC1=C[C@H]2[C@H]([C@@H]3C=C[C@]2(CC=C)C(=O)[C@]32CO2)[C@@]2(CO2)C1=O the composite z-score was 0.736.
Cc1ccc(S[C@]2(C(=O)O)CC(=O)N(Cc3ccccc3)[C@@H]2c2ccc(CO)cc2)cc1 showed a composite z-score of 0.0215.
In the case of CCCNC(=O)[C@@H]1c2ccccc2C(=O)N(Cc2cc(F)cc(C(F)(F)F)c2)[C@H]1c1ccc(CO)cc1, the composite z-score was 0.251.
O=C1c2ccccc2[C@](Cc2ccccc2I)(C(=O)O)[C@H](c2ccc(CO)cc2)N1C1CCCCC1 showed a composite z-score of 0.138.
For [N-]=[N+]=NCc1ccccc1C[C@]1(C(N)=O)N=C(c2ccc(OCCCO)cc2)O[C@H]1c1ccccc1CN=[N+]=[N-], the composite z-score was 0.71.
Work on CO[C@H]1COC(=O)[C@H](C)NC(=O)CC=C[C@@H](C)[C@H](NS(=O)(=O)c2ccc(C)cc2)COC(=O)[C@@H](OCc2ccccc2)C=C[C@@H]1C yielded a composite z-score of -0.303.
With COC(=O)c1c(CC[C@@H](CO)NC(=O)N[C@H](Cn2cc(-c3cncn3C)nn2)C(C)C)oc(C(C)=O)c1C(=O)OC the composite z-score was -0.148.
Compound C=C(COC)/C(=C/C[C@@H](OC(C)=O)c1cccc(OCCO)c1)c1cc(C(=O)OC)ccc1OC has a composite z-score of 0.0319.
CC(C)[Si]1(C(C)C)O[C@@H](c2ccccc2)c2cc(C3CC3)nc(-c3ccc(Oc4ccccc4)cc3)c21 gave a composite z-score of -0.0011.
